Records with an inconclusive call do not appear. Calls of active or inactive are those of the source. How the source made its calls, unless noted: active means hit-call score of the fitted dose curve at least 0.9, where 1 is the maximum; inactive means score below 0.9.

A short description of experiment [1]: CEETOX_H295R_PROG_noMTC: CeeTox H295R High-throughput Steroidogenesis Assay for Progesterone (PROG), maximum tolerated concentration (MTC) filtered results only (AID 2283920). The following applies: actives raise or lower the signal. The gist of the method: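 H295R human adrenal cells were prestimulated 48 h with 10 uM forskolin, then exposed 48 h to test chemical (0.1% DMSO final). Progesterone in medium was quantified by HPLC-MS/MS; bidirectional fitting versus DMSO, concentrations not MTC-filtered.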

Experiment [2] in a line: CEETOX_H295R_ESTRONE_noMTC: CeeTox H295R High-throughput Steroidogenesis Assay for Estrone, maximum tolerated concentration (MTC) filtered results only (AID 2283921). Particulars: actives raise or lower the signal. As to the method: CEETOX_H295R is a cell-based, multiplexed-readout assay that uses H295R, a human adrenal gland cell line, with measurements taken at 48 hours after chemical dosing in a 96-well plate.CEETOX_H295R_ESTRONE_noMTC is one of 12 assay component(s) measured or calculated from the CEETOX_H295R assay (11 hormones and 1 viability assay). It is designed to make measurements of hormone induction, a form of inducible reporter, as detected with absorbance signals by HPLC-MS-MS technology. The concentrations for these components have not been pre-filtered for the maximum tolerated concentration (MTC) based on the MTT assay (_noMTC).Data from the assay component CEETOX_H295R_ESTRONE_noMTC was analyzed into 1 assay endpoint. This assay endpoint, CEETOX_H295R_ESTRONE_noMTC, was analyzed with bidirectional fitting relative to DMSO as the negative control and baseline of activity. […]
Cell culture and media preparation procedures were conducted in accordance with OECD Test No. 456 guidelines, with minor modifications. […] For steroid quantification, media samples were shipped to OpAns, LLC (Durham, NC) on dry ice, and samples were thawed to room temperature prior to liquid-liquid extraction. […] Steroid hormones were separated by HPLC, eluted using a reverse phase C18 gradient with electrospray positive ionization, followed by quantification by tandem mass spectrometry (MS/MS). […]

For experiment [3], the target named is PGR (gene 5241) (UniProt P06401). Description: TOX21_PR_BLA_Followup_Agonist_ratio: Tox21 HEK293 Progesterone Receptor (PR) Agonism Beta-lactamase Follow-Up Assay, Ratio (AID 2283933; active means hit-call score of the fitted dose curve at least 0.9, where 1 is the maximum). The gist of the method:
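PR-UAS-bla HEK293T cells in medium with 2% charcoal-stripped FBS were dosed after 6 h plating and incubated 16 h at 37C. LiveBLAzer FRET substrate was added for 2 h at room temperature. Cleaved/uncleaved substrate ratio fitted against DMSO; CellTiter-Glo viability run in the same wells.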

Experiment [4] shares this target. Put plainly: TOX21_PR_BLA_Followup_Antagonist_ratio: Tox21 HEK293 Progesterone Receptor (PR) Antagonism Beta-lactamase Follow-Up Assay, Ratio (AID 2283934; active means hit-call score of the fitted dose curve at least 0.9, where 1 is the maximum). The gist of the method:
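PR-UAS-bla HEK293T cells, 3,000/well in 2% charcoal-stripped FBS, given compound plus 1nM R5020 agonist for 16 hr at 37C. Beta-lactamase FRET substrate 2 hours, ratio cleaved/uncleaved fluorescence; viability by CellTiter-Glo in same wells.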

Experiment [5] in a line: TOX21_PR_BLA_Followup_Agonist_viability: Viability Assessment in the Tox21 HEK293 Progesterone Receptor (PR) Agonism Beta-lactamase Follow-Up Assay (AID 2283935; active means hit-call score of the fitted dose curve at least 0.9, where 1 is the maximum;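 further: signal loss means lower viability so actives are cytotoxic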). A digest of the protocol:
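PR-UAS-bla HEK293T cells in 2% charcoal-stripped FBS medium, plated 6 hr before compound addition, exposed 16 hr at 37C. Viability read by CellTiter-Glo ATP luminescence after 30 min at room temperature, in the same wells as the beta-lactamase readout.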

Experiment [6] can be described thus: TOX21_PR_BLA_Followup_Antagonist_viability: Viability Assessment in the Tox21 HEK293 Progesterone Receptor (PR) Antagonism Beta-lactamase Follow-Up Assay (AID 2283936; active means hit-call score of the fitted dose curve at least 0.9, where 1 is the maximum;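 further: cells exposed to compound with R5020 agonist for 16 h; hits lower the luminescence signal meaning cytotoxicity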). The protocol:
TOX21_PR_BLA_Followup is a secondary assay for specificity for the TOX21_PR_BLA_Agonist assay. To differentiate true PR agonists from cytotoxic substances, this follow up assay is multiplexed with a cell viability assay. The compounds were also tested for auto fluorescence that may interfere with the biological target readout resulting in potential false positives and/or negatives. To identify the compounds that stimulate PR signaling, a PR-UAS-bla GripTite cell line i.e. PR-UAS-bla HEK293T (Invitrogen, Carlsbad, CA, USA) containing a beta-lactamase reporter gene under the control of an UAS response element was used to screen Tox21 10K compound library. The cytotoxicity of the Tox21 compound library against the PR-bla cell line was tested in parallel by measuring the cell viability using CellTiter-Glo assay in the same wells. TOX21_PR_BLA_Followup_Antagonist_viability is a component of the TOX21_PR_BLA_Followup_Antagonist assay. This component measures cell viability using the CellTiter-Glo Luciferase-coupled ATP quantitation.TOX21_PR_BLA_Followup_Antagonist_viability used a type of viability reporter where loss-of-signal activity can be used to understand changes in the cell viability. Furthermore, this assay endpoint can be referred to as a secondary readout, because this assay has produced multiple assay endpoints where this one serves a viability function. […]

Experiment [7] addresses PGR (gene 5241) (UniProt P06401). Description: TOX21_PR_LUC_Followup_Agonist: Tox21 HEK293 Progesterone Receptor (PR) Agonism Luciferase Follow-Up Assay (AID 2283937). The text has this: (§1) TOX21_PR_LUC_Followup is a secondary assay for specificity for the TOX21_PR_BLA_Agonist assay. To differentiate true PR agonists from cytotoxic substances, this follow up assay is multiplexed with a cell viability assay.TOX21_PR_LUC_Followup_Agonist is one of one assay component(s) measured or calculated from the TOX21_PR_LUC_Followup assay. It is designed to make measurements of luciferase induction, a form of inducible reporter, as detected with bioluminescence signals by CellTiter-Glo Luciferase-coupled ATP quantitation technologyData from the assay component TOX21_PR_LUC_Followup_Agonist was analyzed into 1 assay endpoint. This assay endpoint, TOX21_PR_LUC_Followup_Agonist, was analyzed in the positive analysis fitting direction relative to DMSO as the negative control and baseline of activity. […] Furthermore, this assay endpoint can be referred to as a primary readout, because the performed assay has only produced 1 assay endpoint. […]
(§2) Quality Control Precautions: Maintain cells below 85-90% confluence in culture medium. […] Then 4 uL of ONE-Glo reagent (Promega, Madison, WI) was added to each plate using a BioRAPTR Flying Reagent Dispenser (FRD) workstation (Beckman Coulter, Indianapolis, IN, USA) and luminescence was quantified on a ViewLux (PerkinElmer, Shelton, CT) plate reader after 30 min incubation at room temperature.

Experiment [8] has the same target. Put plainly: TOX21_PR_LUC_Followup_Antagonist: Tox21 HEK293 Progesterone Receptor (PR) Antagonism Luciferase Follow-Up Assay (AID 2283938; active means hit-call score of the fitted dose curve at least 0.9, where 1 is the maximum;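 further: curve fitted upward as signal gain over DMSO baseline despite antagonist label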).
Excerpt: as §1, with “assay.TOX21_PR_LUC_Followup_Antagonist” for “assay.TOX21_PR_LUC_Followup_Agonist”, “TOX21_PR_LUC_Followup_Antagonist” for “TOX21_PR_LUC_Followup_Agonist”, “TOX21_PR_LUC_Followup_Antagonist,” for “TOX21_PR_LUC_Followup_Agonist,”
as §2

Experiment [9] addresses Thyroid hormone receptor alpha (Rattus norvegicus) + Thyroid hormone receptor beta (Rattus norvegicus) (UniProt P18113+P63059). Description: TOX21_TR_LUC_GH3_Agonist_Followup: Tox21 GH3 Thyroid Hormone Receptor Agonism Luciferase Follow-Up Assay (AID 2283939; active means hit-call score of the fitted dose curve at least 0.9, where 1 is the maximum). The gist of the method: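 Rat GH3 cells (1,500/well) in serum-free assay medium, treated with 15-point series, 92 uM to 5 nM final, for 24 h at 37C. Luciferase via ONE-Glo luminescence; gain of signal fitted against DMSO, T3 positive control.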

Experiment [10] can be described thus: CEETOX_H295R_TESTO_noMTC: CeeTox H295R High-throughput Steroidogenesis Assay for Testosterone (TESTO), maximum tolerated concentration (MTC) filtered results only (AID 2283924). The following applies: actives raise or lower the signal. The gist of the method: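 H295R cells prestimulated 48 h with 10 uM forskolin, then exposed 48 h to chemicals in 0.1% DMSO final. Testosterone in medium quantified by MTBE extraction and HPLC-MS/MS; bidirectional fit versus DMSO, concentrations […] filtered by MTT-based maximum tolerated concentration.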

Chain of PGR (gene 5241) (P06401 whole entry, looked up): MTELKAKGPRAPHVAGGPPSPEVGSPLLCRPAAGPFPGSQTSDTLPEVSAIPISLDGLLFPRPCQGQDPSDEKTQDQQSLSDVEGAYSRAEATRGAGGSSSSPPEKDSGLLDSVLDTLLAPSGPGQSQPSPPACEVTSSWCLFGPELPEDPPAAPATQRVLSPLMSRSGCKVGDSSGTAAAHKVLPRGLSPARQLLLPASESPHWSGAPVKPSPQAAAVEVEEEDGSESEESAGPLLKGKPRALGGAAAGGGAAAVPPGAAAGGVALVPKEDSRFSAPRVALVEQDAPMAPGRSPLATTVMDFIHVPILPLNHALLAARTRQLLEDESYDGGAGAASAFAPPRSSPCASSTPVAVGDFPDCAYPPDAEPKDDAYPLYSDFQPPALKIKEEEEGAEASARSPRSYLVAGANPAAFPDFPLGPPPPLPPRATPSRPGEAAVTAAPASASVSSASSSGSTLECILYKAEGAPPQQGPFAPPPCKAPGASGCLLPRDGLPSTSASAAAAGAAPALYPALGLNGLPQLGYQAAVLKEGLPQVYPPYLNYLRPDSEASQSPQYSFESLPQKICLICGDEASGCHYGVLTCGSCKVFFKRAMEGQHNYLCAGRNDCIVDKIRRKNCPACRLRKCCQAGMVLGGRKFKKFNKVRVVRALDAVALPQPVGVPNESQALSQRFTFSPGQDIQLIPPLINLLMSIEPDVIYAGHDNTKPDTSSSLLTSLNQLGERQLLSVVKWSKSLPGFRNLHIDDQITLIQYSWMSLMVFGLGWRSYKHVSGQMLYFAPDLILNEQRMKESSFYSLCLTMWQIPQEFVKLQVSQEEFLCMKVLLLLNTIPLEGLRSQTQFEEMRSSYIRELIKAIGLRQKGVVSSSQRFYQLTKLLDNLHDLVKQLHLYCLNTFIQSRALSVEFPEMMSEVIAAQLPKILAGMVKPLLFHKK
Chain of Thyroid hormone receptor alpha (Rattus norvegicus) + Thyroid hormone receptor beta (Rattus norvegicus) (P63059 whole entry, looked up): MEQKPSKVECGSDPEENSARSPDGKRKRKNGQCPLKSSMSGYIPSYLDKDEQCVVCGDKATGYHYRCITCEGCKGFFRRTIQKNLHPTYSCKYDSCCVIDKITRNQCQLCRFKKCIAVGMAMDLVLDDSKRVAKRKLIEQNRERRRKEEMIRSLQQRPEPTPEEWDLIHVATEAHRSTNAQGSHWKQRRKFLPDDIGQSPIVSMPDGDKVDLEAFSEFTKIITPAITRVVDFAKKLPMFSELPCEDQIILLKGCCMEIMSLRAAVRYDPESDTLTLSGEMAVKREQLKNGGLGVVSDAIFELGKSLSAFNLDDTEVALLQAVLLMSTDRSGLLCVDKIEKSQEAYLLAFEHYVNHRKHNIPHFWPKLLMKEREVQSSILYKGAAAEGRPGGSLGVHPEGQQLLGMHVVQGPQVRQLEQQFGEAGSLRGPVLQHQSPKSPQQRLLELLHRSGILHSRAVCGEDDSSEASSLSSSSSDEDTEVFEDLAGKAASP
Chain of Thyroid hormone receptor alpha (Rattus norvegicus) + Thyroid hormone receptor beta (Rattus norvegicus) (P18113 whole entry, looked up): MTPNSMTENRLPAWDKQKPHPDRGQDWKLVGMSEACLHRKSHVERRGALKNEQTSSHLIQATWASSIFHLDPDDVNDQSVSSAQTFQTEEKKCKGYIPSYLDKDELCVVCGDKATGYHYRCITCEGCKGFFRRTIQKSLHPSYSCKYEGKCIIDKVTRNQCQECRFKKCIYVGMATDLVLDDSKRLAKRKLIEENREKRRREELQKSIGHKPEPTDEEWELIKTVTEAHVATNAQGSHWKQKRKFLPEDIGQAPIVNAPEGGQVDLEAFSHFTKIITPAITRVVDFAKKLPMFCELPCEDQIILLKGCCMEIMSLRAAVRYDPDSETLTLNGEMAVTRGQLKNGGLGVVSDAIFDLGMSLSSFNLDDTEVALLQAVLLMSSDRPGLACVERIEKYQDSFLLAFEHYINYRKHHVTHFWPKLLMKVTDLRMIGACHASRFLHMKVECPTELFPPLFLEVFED

`Nc1c(Br)cc([N+](=O)[O-])cc1Br`: the outcome in experiment [1] and in [2] was inactive.

Consider `O=C(c1ccccc1)c1ccc(O)cc1O`, for which the result in experiment [3], in experiment [5], in experiment [6], in experiment [7] and in experiment [9] was inactive. The AC50 in experiment [4] is 63.5 µM (active); in experiment [8], 33.5 µM (active).

For the molecule `CC(C)(C)c1cc(CCC(=O)NCCCCCCNC(=O)CCc2cc(C(C)(C)C)c(O)c(C(C)(C)C)c2)cc(C(C)(C)C)c1O`, the AC50 in [1] was 0.452 µM (active). Further, the result in [2] and in experiment [10] was inactive.

For the origin of these results see PubChem BioAssay (EPA / NIEHS).
